Test [1] deals with Human papillomavirus type 1a protein E7 (residues 44-93). The experiment in a line: small molecules binding HPV E7 44-93 – biochemical, small-molecule microarray, residues 44-93, 635 nm fluorescence, primary screen (AID 1108).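 Also: E7 fragment applied at 1 µg/mL in TBST for 1 h at 4 C; score combines spot fluorescence with its signal to noise ratio.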 The settings on record: fluorescence 635 nm, higher = more signal.
The nature of test [2]: hepatitis C replication reporter changes, two-sided – Huh7 cells, luciferase reporter, HCV replication inhibitor project, primary screen (AID 1109).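 Also: huh7 hepatoma cells harbouring a luciferase neomycin HCV replicon reporter; luciferase luminescence as measure of HCV replicon replication; test concentration not given here.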 The settings on record: Huh7 HCV replicon luciferase reporter, 48 h; higher = more signal. Background: Reporter assays use an easily measured gene product as a stand-in for the process of interest.
In test [3] the target is Left-right determination factor 2 (Homo sapiens) (UniProt O00292). Put plainly: small molecules binding LEFTY2 protein – biochemical, small-molecule microarray, 635 nm fluorescence scan, primary screen (AID 1110). As to conditions: higher = more signal.
Left-right determination factor 2 (Homo sapiens), sequence (O00292 whole entry, looked up): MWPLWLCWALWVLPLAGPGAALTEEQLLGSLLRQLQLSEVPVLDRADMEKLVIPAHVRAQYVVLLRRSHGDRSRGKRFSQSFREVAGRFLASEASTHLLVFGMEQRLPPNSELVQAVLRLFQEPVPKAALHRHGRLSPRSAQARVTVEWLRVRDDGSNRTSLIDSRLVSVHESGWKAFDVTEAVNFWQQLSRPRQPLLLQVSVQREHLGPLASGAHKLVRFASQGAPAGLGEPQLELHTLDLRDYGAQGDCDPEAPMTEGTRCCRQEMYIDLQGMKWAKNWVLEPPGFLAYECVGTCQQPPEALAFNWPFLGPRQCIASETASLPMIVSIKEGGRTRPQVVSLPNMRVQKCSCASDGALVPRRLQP
Test [4] addresses Calmodulin-1 (Homo sapiens) (UniProt P0DP23). The experiment in a line: small molecules binding calmodulin-1 with EGTA – biochemical, small-molecule microarray, Cy5-labelled CALM1, profiling panel (AID 1111).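 Also: labelled calmodulin applied in Tris saline Tween buffer holding calcium plus EGTA and DTT.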 The settings on record: Cy5-CALM1 binding fluorescence, higher = more signal.
Test [5] has the same target. Put plainly: small molecules binding Ca-loaded calmodulin-1 – biochemical, small-molecule microarray, Cy5-labelled CALM1, plus calcium, artefact control for SMM control-protein annotation, profiling panel (AID 1112).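 Also: score merges spot fluorescence with signal to noise from triplicate slides.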 As to conditions: Cy5-CALM1 binding fluorescence, higher = more signal.
Test [6] is described as follows: probe aWnt5a binding to arrayed compounds – biochemical, biotinylated probe, 635/667 nm fluorescence, primary screen (AID 1113).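 Also: score merges 667 nm fluorescence intensity with signal-to-noise per printed feature.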 As to conditions: small-molecule microarray, higher = more signal.
A short description of test [7]: probe aShh binding to arrayed compounds – biochemical, biotinylated probe, 635/667 nm fluorescence, primary screen (AID 1114).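 Also: probe is biotin-labelled aShh protein from a stem cell growth factor screen; measures binding of labelled protein to compounds printed on the slide; score merges feature fluorescence at 667 nm with signal-to-noise.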 As to conditions: small-molecule microarray, higher = more signal.
The nature of test [8]: probe aNog binding to arrayed compounds – biochemical, biotinylated probe, 635/667 nm fluorescence, primary screen (AID 1115).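 Also: probe is biotinylated aNog protein used at 0.15 µg/mL for 1 h at 4 C; z-score combines 667 nm fluorescence of each spot with its signal to noise.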 The settings on record: small-molecule microarray, higher = more signal.
In test [9] the target is Torsin-1A-interacting protein 1 (Homo sapiens) (UniProt Q5JTV8). Put plainly: compound microarray binding of lysate hLAP1 – cell lysate, small-molecule microarray, COS7 lysate, 635/667 nm fluorescence, primary screen (AID 1116). As to conditions: 635 nm fluorescence, higher = more signal.
Torsin-1A-interacting protein 1 (Homo sapiens), sequence (Q5JTV8 whole entry, looked up): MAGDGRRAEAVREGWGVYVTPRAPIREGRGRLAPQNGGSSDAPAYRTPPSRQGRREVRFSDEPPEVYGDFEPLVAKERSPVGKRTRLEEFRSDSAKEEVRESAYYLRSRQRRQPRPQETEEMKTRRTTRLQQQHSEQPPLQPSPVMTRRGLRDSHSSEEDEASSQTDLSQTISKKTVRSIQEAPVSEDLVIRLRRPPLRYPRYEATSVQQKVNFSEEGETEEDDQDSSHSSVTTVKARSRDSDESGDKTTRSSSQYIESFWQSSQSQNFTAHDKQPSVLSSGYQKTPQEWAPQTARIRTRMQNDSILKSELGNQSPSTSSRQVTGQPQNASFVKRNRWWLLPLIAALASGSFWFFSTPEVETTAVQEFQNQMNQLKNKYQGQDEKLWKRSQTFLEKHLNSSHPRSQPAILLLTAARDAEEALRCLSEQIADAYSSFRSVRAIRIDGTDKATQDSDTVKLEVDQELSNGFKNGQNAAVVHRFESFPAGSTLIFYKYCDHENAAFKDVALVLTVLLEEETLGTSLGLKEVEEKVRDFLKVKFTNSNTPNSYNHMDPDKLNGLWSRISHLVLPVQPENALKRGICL
Test [10] deals with Alpha-bungarotoxin (Bungarus multicinctus) (UniProt P60615). Put plainly: compounds binding labelled alpha-BTX control protein – biochemical, small-molecule microarray, Alexa647 label, 635/667 nm fluorescence, artefact control for SMM control protein annotation, profiling panel (AID 1117). As to conditions: alpha-BTX-A647 binding fluorescence, higher = more signal.
Alpha-bungarotoxin (Bungarus multicinctus), sequence (P60615 whole entry, looked up): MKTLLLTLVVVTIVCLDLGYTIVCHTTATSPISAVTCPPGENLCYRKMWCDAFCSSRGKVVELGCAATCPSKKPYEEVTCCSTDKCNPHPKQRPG

Regarding `COC(=O)[C@H](C)NC(=O)CCC1CC(OC(=O)NCc2ccc3c(c2)OCO3)CC2(CCCC(COC(=O)NCc3cccc(C(F)(F)F)c3)O2)O1` (stereo not given in full), the composite z-score in test [1] is 0.817; in test [3], 1.11; in test [4] it was 0.601; in test [5], -0.311; in [6] it was -0.113; in test [7] it was 0.0756. Also, the composite z-score stood at 0.33 in test [8], 0.794 in test [9] and 0.446 in test [10]. In test [2], this compound yielded a z-score of -1.79.

As to `CO[C@@H]1COC(=O)CC=C[C@@H](C)[C@@H]2C=C[C@H](O)[C@@H](COC(=O)CC=C[C@H]1C)O2`, the composite z-score in [1] was -0.913; in test [3], 1.5; in [4], -1.12; in [5], -2.14; in test [6], -0.224; in [7], -0.0146. Further, the values for the composite z-score in test [8], in test [9] and in test [10] were -0.349, 0.27 and 0.149, respectively. Moreover, in test [2], the z-score is 0.0581.

Turning to `COc1ccc(O[C@H]2C=C[C@@H](c3ccccc3)O[C@@H]2COC(=O)CCC(C)=NOC(C)CN2CCCc3nc(C)c(C)cc32)cc1` (stereo not given in full), the composite z-score was 1.31 in test [1]; 0.646 in test [3]; 0.0727 in [4]; -0.384 in test [5]; -0.124 in [6]; 0.0278 in test [7]. Further, the composite z-score in test [8] stood at 0.109; in test [9] it was 0.4; in test [10], 0.463. The compound also had a z-score in [2] of -1.81.

On to `CCOC(=O)[C@H](CC(C)C)NC(=O)CCC1CC(OC(=O)NCc2ccc3c(c2)OCO3)CC2(CCCC(COC(=O)NCCCN3CCCC3=O)O2)O1` (stereo not given in full), for which the composite z-score was 1.26 in test [1]; 0.563 in test [3]; 0.542 in test [4]; -0.348 in [5]; -0.0519 in [6]; -0.0073 in [7]. The composite z-score in [8] was -0.158; in [9] it was 0.0469; in test [10] it was 0.758. In addition, the z-score in test [2] is -0.584.

Take `C[C@@H](ON=C1[C@H]2CCn3c(=O)n(-c4ccccc4)c(=O)n3[C@H]2[C@H](O)[C@@H]2O[C@H]12)c1cn([C@@H]2COC[C@H]2O)nn1`: the composite z-score was 0.361 in [1]; 0.698 in test [3]; -0.287 in [4]; -0.568 in test [5]; -0.119 in test [6]; 0.0611 in [7]. In addition, the composite z-score was determined as 0.139 in [8], 0.07 in [9] and 0.237 in test [10]. This compound had a z-score in test [2] of -2.38.

As for `CCCNC(=O)OC[C@H]1O[C@H](CCON=C(C)CCN2CCCc3nc(C)c(C)cc32)C=C[C@@H]1Oc1ccc(OC)cc1`, the composite z-score was 0.652 in [1]; 0.425 in test [3]; 0.65 in test [4]; 0.241 in test [5]; -0.119 in test [6]; 0.0952 in test [7]. The composite z-score in test [8] stood at 0.358; in test [9], 0.186; in test [10] it was 0.782. The compound also showed a z-score in test [2] of -2.36.

`C[C@@H](c1ccccc1)N1C(=O)[C@H]2[C@H]3[C@H](O)[C@H](O)CC(=O)[C@H]3CC[C@H]2C1=O`: the composite z-score was 0.295 in [1]; 0.461 in test [3]; 0.364 in test [4]; -0.255 in test [5]; -0.154 in [6]; -0.206 in test [7]. Moreover, the figures for the composite z-score in [8], in [9] and in [10] were -0.026, -0.0326 and -0.0931, respectively. The z-score in [2] was -0.127.

Take `O=C1[C@H]2[C@H]3[C@H](O)[C@H](O)CC(=NOC[C@@H](O)COCc4ccco4)[C@H]3CC[C@H]2C(=O)N1C[C@@H]1CCCO1`: the composite z-score was -0.317 in test [1]; 1.19 in test [3]; -0.428 in test [4]; -1.53 in [5]; -0.0037 in test [6]; 0.0899 in test [7]. In addition, the composite z-score is -0.158 in test [8], 0.583 in [9] and 0.349 in test [10]. Further, the z-score in [2] was -0.205.

With `CCOC(=O)[C@H](CC(C)C)NC(=O)CCC1CC(OC(=O)NCc2cccc3ccccc23)CC2(CCCC(COC(=O)NCCC(C)C)O2)O1` (stereo not given in full), the composite z-score is 0.15 in test [1]; 0.443 in test [3]; 0.18 in [4]; -0.703 in test [5]; -0.0529 in test [6]; -0.182 in [7]. Moreover, the composite z-score is -0.32 in test [8], 0.165 in test [9] and 0.503 in [10]. In addition, the z-score in test [2] stood at 0.502.

For `O=C1[C@H]2[C@H]3[C@H](O)[C@H](O)CC(=NOC[C@@H](O)COCc4ccco4)[C@H]3CC[C@H]2C(=O)N1Cc1ccccc1`, the composite z-score in [1] is -1.01; in test [3] it was 0.665; in test [4] it was -0.684; in test [5], -1.22; in test [6] it was -0.18; in [7], -0.27. Further, the composite z-score in test [8] is 0.0444; in test [9], -0.193; in test [10], -0.309. Moreover, the z-score in test [2] was -0.523.

On to `C[C@H]1CC[C@H]2C(=O)OC(CO)CN2[C@@H]1c1ccc(Br)cc1` (stereo not given in full), for which the composite z-score in test [1] is -0.558; in [3] it was 0.137; in test [4], -0.201; in test [5], -0.607; in [6] it was -0.0778; in test [7], 0.0284. Besides, the composite z-score in [8] is -0.178; in test [9], -0.303; in test [10], 0.867. The compound also gave a z-score in test [2] of -0.125.

With `CO[C@H]1COC(=O)[C@@H](C)COC(=O)[C@@H](OCc2ccccc2)C=C[C@@H]1C`, the composite z-score in [1] was -0.193; in test [3] it was 0.281; in test [4] it was 0.0243; in [5], -0.642; in [6], -0.0346; in test [7], -0.276. The composite z-score in test [8] was -0.37; in test [9], -0.0153; in test [10], -0.807. In [2], this compound displayed a z-score of -1.38.

Take `COC(=O)[C@@H]1CC[C@H](C)[C@@H](c2ccc(C)cc2)N1C(=O)c1ccc(C=NO[C@@H](C)c2cn([C@H](CO)Cc3ccccc3)nn2)cc1`: the composite z-score in test [1] was 1.3; in test [3], 0.785; in [4], -0.0062; in test [5], -0.388; in test [6], 0.116; in test [7], -0.0146. Moreover, the composite z-score in [8] is -0.0554; in [9], 0.641; in test [10], 0.51. In test [2], the z-score was -2.25.

Turning to `CC(=O)OC[C@H]1O[C@H](CCON=C2[C@H]3CCn4c(=O)n(-c5ccccc5)c(=O)n4[C@H]3[C@H](O)[C@@H]3O[C@H]23)C=C[C@@H]1OC(C)=O`, the composite z-score was 0.253 in test [1]; 0.5 in test [3]; -0.151 in [4]; -0.354 in test [5]; 0.0001 in test [6]; 0.089 in test [7]. The composite z-score in [8] amounted to 0.449; in test [9], 0.322; in [10], 0.415. The compound also yielded a z-score in [2] of -4.82.

`CO[C@H]1COC(=O)CC=C[C@H](C)COC(=O)[C@@H](C)NC(=O)CC=C[C@@H]1C`: the composite z-score in test [1] was -1.45; in test [3] it was 1.54; in [4] it was -1.13; in [5], -2.44; in test [6], -0.0816; in test [7], -0.0035. For the same compound, the composite z-score is -0.137 in test [8], 0.621 in [9] and 0.13 in test [10]. The compound also had a z-score in test [2] of -1.83.

Turning to `COc1ccc(O[C@H]2C=C[C@@H](c3ccccc3)O[C@@H]2CON=CC[C@@H]2C=C[C@H](OC(C)=O)[C@@H](COC(C)=O)O2)cc1`, the composite z-score is -0.332 in test [1]; 0.425 in test [3]; -0.169 in [4]; -0.282 in test [5]; -0.145 in test [6]; -0.221 in test [7]. Further, the composite z-score in [8] is -0.083; in test [9], 0.28; in test [10] it was -0.0924. Further, in [2], the z-score was -0.821.

For the compound `C#CCCCON=C1C[C@@H](O)[C@@H](O)[C@@H]2[C@@H]3C(=O)N(c4cccc(Oc5ccccc5)c4)C(=O)[C@@H]3CC[C@H]12`, the composite z-score in [1] was -0.578; in test [3], -0.914; in test [4], -0.423; in [5], 0.361; in test [6], -0.172; in test [7], -0.138. Further, the composite z-score is -0.237 in test [8], 0.441 in test [9] and -0.702 in test [10]. In addition, the z-score in test [2] is 0.18.

The values are drawn from PubChem BioAssay.
